Screening data as filed in PubChem BioAssay.
Only some compounds are listed: those with a hit (about 2.8% of all), similar ones and a draw of the others.
p-CIP stab down – compounds decreasing mouse p/CIP protein stability | decrease of EGFP signal, % at 10 µM | F442A p/CIP-EGFP cells, EGFP fluorescence, 16 h | actives 0.01% (n = 290,000) | AID 1984;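 active = EGFP signal decrease of at least 30% at 10 µM or well 3 SD below plate mean, unless failing retest; inactive = the rest, including hits failing retest or dose response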
PolyA inh – blocks polyadenylation in yeast reporter cells; activity score, % at 12 µM; S. cerevisiae SKY197-pL101 polyadenylation reporter, beta-gal luminescence; efflux-impaired pdr1/pdr3 knockout yeast; score 100 = 6 SD above DMSO; actives 0.02% (n = 300,000);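 active = lowest replicate activity score at least 50, where 100 means six control SD above control mean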;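 note: yeast exposed to compound for 9 h at 30 °C; higher score means more reporter readthrough which indicates perturbed polyadenylation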
AHR activator – human AHR activation; P35869; AID 2796; actives 2.5% (n = 320,000); AHR-responsive luciferase reporter cells, luminescence; activation, % at 5 µM; in the data active = activation above about 47%;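 note: 0% = vehicle wells and 100% = reference agonist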
Target sequence (P35869 whole entry, looked up): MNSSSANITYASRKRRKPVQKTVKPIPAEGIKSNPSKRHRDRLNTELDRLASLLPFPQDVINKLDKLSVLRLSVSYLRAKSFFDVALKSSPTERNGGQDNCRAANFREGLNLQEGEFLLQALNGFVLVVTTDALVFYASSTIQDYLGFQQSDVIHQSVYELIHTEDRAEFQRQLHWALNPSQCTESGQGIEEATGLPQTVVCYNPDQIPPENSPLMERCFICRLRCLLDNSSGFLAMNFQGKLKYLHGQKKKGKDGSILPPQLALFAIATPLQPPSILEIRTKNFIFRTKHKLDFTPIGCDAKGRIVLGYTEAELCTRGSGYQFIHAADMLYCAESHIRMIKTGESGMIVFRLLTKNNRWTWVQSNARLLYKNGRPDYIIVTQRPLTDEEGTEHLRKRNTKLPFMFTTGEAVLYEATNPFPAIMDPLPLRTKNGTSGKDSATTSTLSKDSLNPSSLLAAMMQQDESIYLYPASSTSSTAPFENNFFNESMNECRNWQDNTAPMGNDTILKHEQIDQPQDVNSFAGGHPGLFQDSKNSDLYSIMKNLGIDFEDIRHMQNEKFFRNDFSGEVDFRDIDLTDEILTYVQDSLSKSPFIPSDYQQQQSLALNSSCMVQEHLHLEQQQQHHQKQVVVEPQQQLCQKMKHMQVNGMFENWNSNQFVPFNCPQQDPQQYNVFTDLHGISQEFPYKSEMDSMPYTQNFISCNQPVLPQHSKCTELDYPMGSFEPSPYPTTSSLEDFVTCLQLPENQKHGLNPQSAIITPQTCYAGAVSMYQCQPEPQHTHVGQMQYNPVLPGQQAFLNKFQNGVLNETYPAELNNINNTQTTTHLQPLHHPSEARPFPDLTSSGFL
HIF act – HIF pathway transcriptional activation. U2OS HRE-luciferase reporter, luminescence; normalized: DMSO 0%, desferrioxamine 100%. activation, % at 7.5 µM (by protocol). AID 1910. actives 0.32% (n = 300,000);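 active = mean activation of at least 10% of the iron chelator positive control signal, with at least half of replicates also reaching 10%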
Platelet DG rel – platelet dense granule release activity | inhibition, %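 (compounds screened at 7.5 µM in platelet-rich plasma)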 | actives 0.22% (n = 300,000) | human platelet-rich plasma, SFLLRN dense granule ATP release, luminescence;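 active = mean replicate score, as percent of positive control, at or above 50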
* marks the source's active call; other numbers are inactive results; . = no result given.

SMILES	p-CIP stab down	PolyA inh	AHR activator	HIF act	Platelet DG rel
Cc1cc(SCC(=O)N/N=C/c2ccc(O)c(O)c2O)c(C)cc1Br	0	15	6	36*	-6
COc1ccccc1C(=O)c1cc2ccc(O)cc2oc1=O	-2	0	4	0	5
COc1cc(/C=N\Nc2nc3ccccc3[nH]2)cc(OC)c1OC	-13	10	50*	0	-2
O=C(CCN1C(=O)C2C3CCC(C3)C2C1=O)Nc1cccc(Cl)c1 (centres undefined)	1	-14	5	0	-31
CCCSc1nc(C)nc2c1c(=O)n(C)c(=O)n2C	-16	.	.	.	.
COc1ccc(OCC(=O)Nc2nc3ccc(NC(C)=O)cc3s2)cc1	-6	-1	24	1	0
Oc1ccccc1C(Nc1nccs1)c1ccc2cccnc2c1O (centres undefined)	-4	11	6	21*	7
O=C(Nc1c(Cl)cc(Cl)cc1-c1nc2ccccc2s1)c1ccc(Br)o1	-2	-16	61*	0	-2
O=C(N/N=C\c1ccc(-c2ccccc2[N+](=O)[O-])o1)C1COc2cc3ccccc3cc2O1 (centres undefined)	-24	-4	33	0	5
N/C(=N\OC(=O)c1cccc2ccccc12)c1ccncc1	-4	-6	67*	4	10
COc1ccc(-c2sc3cc4c(cc3c2C#CCO)OCO4)cc1	.	.	77*	.	.
c1ccc(OCc2nn3c(-c4n[nH]c5c4CCC5)nnc3s2)cc1	-30	17	68*	0	5
CCC(=O)c1ccc(Oc2nc3c(c(=O)n(C)c(=O)n3C)n2CC)cc1	-18	1	61*	-2	8
O=C(O)c1ccc(N/N=C/c2ccncc2)cc1	-6	36	8	1	10
COc1cc2c(cc1NC(=O)C(C)OC(=O)c1ccc(S(=O)(=O)Nc3ccccc3Cl)cc1)oc1ccccc12 (centres undefined)	14	-3	78*	1	-14
O=C(OCCOCCN=C1NS(=O)(=O)c2ccccc21)c1ccccc1Br	-12	3	2	0	-14
CCOc1ccc(CNC(=O)CN2C(=O)CSc3ccc(S(=O)(=O)N4CCOCC4)cc32)cc1OC	10	4	1	0	-7
CCCOc1ccccc1N/C(N)=N/c1nc(C)cc(C)n1	-25	-23	56*	0	0
Cc1cc(C)nc(/N=C(\N)Nc2ccc3c(c2)OCCO3)n1	-10	-10	72*	1	1
CC(=O)N(C)c1ccc(NC(=O)Nc2ccc(C)c(C)c2)cc1	15	-8	3	1	-1
O=C(Cn1c(=S)[nH]c2ncccc2c1=O)NCCc1ccccc1	-4	12	57*	0	6
c1ccc(-n2ncc3c(N4CCN(CCOc5cccc6ccccc56)CC4)ncnc32)cc1	4	9	49*	0	1
CCCCN1C(=O)C(=O)N(CC(=O)c2cc(C)n(C3CC3)c2C)C1=O	.	.	0	.	.
CCC(C)Sc1nc2c(cnn2-c2ccc(C)cc2)c(=O)[nH]1 (centres undefined)	-5	-8	3	0	17
COC(=O)C(Sc1nc(C)cc(C)c1C#N)c1ccccc1 (centres undefined)	-16	-9	-3	0	2
SMILES	p-CIP stab down	PolyA inh	AHR activator	HIF act	Platelet DG rel
CCCN1CCN(CCCNC(=S)Nc2ccc3nc(N4CCN(CC)CC4)cc(C)c3c2)CC1	80*	6	-2	-24	-12
CC(C)C(=O)Nc1cccc(NC(=S)NC(=O)c2cccs2)c1	-6	-6	48*	3	-12
O=C(CSc1nc2ccc(Cl)cc2[nH]1)c1c[nH]c2ccccc12	-4	.	77*	1	3
COc1ccc(-c2sc3ccc(N4CCOCC4)cc3c2C#CCCO)cc1	.	.	97*	.	.
COc1cc(/C=N/Nc2cccc(C)c2)ccc1OC(=O)c1ccco1	6	17	3	1	-6
COc1cc(NC(=O)c2noc3c2CCCC3)c(OC)cc1Cl	-8	-19	55*	0	-9
Cc1ccc(-c2nn3c(C)nnc3s2)cc1NC(=O)CSc1ccc(Cl)cc1	-4	88*	-2	0	11
COc1ccc(S(=O)(=O)N(C)C[C@H]2Oc3c(NC(=O)C4CCCCC4)cccc3C(=O)N([C@H](C)CO)C[C@@H]2C)cc1	.	.	0	.	.
Cc1ccc(/C=N/N2C(=O)c3ccccc3NC2c2ccc(C)cc2)cc1 (centres undefined)	-17	-16	50*	2	-3
COc1ccc(OC)c(N(CC(=O)Nc2ccccc2)S(=O)(=O)c2ccccc2)c1	-11	-13	10	0	-2
Cc1ccc(-c2nsc(SCC(=O)NCc3ccc4c(c3)OCO4)n2)cc1	0	-16	10	0	-16
O=[N+]([O-])c1cccc(/C=N/Nc2nc(NCc3ccccc3)nc(N3CCOCC3)n2)c1O	-23	-90	21	19*	0
Cc1ccc(S(=O)(=O)N2[C@@H](c3ccc(Br)cc3)C(C(=O)O)=C[C@H]2C(C)(C)C)cc1	.	.	-1	.	.
O=C(/C=C/c1c(F)cccc1Cl)Nc1cccnc1	-1	12	50*	-7	5
COc1ccccc1C(=O)O/N=C(\N)c1ccc(Cl)cc1	16	2	69*	3	2
Cc1ccc(-c2nn3c(C)nnc3s2)cc1NC(=O)C(C)C	-10	6	34	0	6
CN(C(=O)c1cccc(NC(=O)C2CCN(C(=O)OC(C)(C)C)CC2)c1)C1CCCCC1	.	.	0	.	.
Cc1sc2ncnc(N/N=C/c3ccccc3O)c2c1C	10	3	19	0	6
O=C(Cn1c(C(=O)N2CCN(C3CCCC3)CC2)cc2sccc21)c1ccccc1	-8	-1	5	-1	0
CC1(C)CC(=O)C2(CC3=C(CC(C)(C)CC3=O)O2)C(=O)C1	5	-9	-2	0	3
COc1cnc(-c2ccccn2)nc1N(C)c1ccccc1	-9	6	17	114*	3
CCCn1c(=N)c(C#N)cc2c(=O)n3ccccc3nc21	-12	26	85*	0	-8
CCc1nnc(NC(=O)C2CCN(C(=O)c3ccco3)CC2)s1	-8	17	-2	1	-2
O=C(O)CSc1ccc2ccccc2n1	-1	-1	11	0	15
Cc1ccc(NCc2nc3ccccc3n2C)c(C)c1	-2	-11	76*	0	14
SMILES	p-CIP stab down	PolyA inh	AHR activator	HIF act	Platelet DG rel
Cc1cccc(-c2nc(-c3ccncc3)no2)c1	-16	-31	4	3	6
O=C1C=C(c2ccccc2)CC(c2cccs2)C1n1cnc([N+](=O)[O-])c1 (centres undefined)	1	-9	7	48*	-7
CCCC1(c2ccccc2)NC(=O)N(CC(=O)Nc2cc(C)ccc2OC)C1=O (centres undefined)	-14	17	5	0	9
COCCCNc1nc2c(-c3ccc(Cl)cc3)nnn2c2ccccc12	-8	15	40	1	-3
Cc1cc(C)cc(NC(=O)C(OC(=O)Cn2cnc3c2c(=O)n(C)c(=O)n3C)c2ccccc2)c1 (centres undefined)	.	-1	9	0	1
c1ccc2c(c1)CC/C2=N/Nc1nc2ccccc2[nH]1	0	-5	48*	5	15
CN(C)C=Nc1ccc2nc3c(cc2c1)[nH]c1ccccc13	-20	-36	71*	5	-6
